Consider one compound from ChEMBL document CHEMBL1201862, “PubChem BioAssay data set” (2004).

The whole screen tested about 350,000 compounds, of which about 700 (0.2%) were called active. No cut-off for these calls is given here. This excerpt belongs to a sample that is enriched for actives.

The target of this assay is RecQ-like DNA helicase BLM (Homo sapiens) (UniProt P54132). The assay can be described thus: qHTS Assay for Inhibitors of Bloom's syndrome helicase (BLM). The format is functional. For orientation: In qHTS, concentration-response curves come from the screen itself.
Sequence of RecQ-like DNA helicase BLM (Homo sapiens) (P54132 whole entry): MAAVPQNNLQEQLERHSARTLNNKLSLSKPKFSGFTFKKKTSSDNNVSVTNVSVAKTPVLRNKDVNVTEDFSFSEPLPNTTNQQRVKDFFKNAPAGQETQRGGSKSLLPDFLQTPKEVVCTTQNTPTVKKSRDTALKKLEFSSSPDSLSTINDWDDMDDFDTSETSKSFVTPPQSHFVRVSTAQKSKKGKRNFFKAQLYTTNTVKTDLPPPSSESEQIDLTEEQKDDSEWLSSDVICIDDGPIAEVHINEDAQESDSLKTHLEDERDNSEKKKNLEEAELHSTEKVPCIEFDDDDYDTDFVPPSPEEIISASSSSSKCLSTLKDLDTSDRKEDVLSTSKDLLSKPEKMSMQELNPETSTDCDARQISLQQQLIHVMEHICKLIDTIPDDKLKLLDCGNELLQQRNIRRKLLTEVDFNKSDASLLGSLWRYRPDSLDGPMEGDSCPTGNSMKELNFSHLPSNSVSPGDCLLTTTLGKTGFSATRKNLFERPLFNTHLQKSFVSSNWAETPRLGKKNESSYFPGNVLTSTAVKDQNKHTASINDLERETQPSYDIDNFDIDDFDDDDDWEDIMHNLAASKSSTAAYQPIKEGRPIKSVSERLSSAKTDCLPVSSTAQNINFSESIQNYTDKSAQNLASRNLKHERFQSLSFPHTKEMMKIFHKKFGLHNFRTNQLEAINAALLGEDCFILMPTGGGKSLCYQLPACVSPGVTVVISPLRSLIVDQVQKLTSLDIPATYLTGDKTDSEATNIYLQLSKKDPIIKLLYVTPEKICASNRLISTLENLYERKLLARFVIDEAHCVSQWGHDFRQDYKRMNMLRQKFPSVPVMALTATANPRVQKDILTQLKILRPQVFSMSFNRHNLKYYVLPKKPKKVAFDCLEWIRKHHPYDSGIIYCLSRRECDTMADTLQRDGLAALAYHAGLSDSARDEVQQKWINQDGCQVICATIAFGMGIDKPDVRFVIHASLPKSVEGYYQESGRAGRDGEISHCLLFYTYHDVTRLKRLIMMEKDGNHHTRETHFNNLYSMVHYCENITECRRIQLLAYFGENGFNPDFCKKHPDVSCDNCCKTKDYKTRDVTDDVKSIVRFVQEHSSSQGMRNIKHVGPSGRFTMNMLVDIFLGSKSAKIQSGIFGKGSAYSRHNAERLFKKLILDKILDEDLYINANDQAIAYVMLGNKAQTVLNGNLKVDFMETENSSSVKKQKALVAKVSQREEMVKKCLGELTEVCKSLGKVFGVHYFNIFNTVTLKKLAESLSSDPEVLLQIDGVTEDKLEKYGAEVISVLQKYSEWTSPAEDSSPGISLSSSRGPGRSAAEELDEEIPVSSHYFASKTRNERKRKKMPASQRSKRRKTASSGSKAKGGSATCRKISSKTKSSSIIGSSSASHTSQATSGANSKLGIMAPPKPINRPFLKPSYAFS
Turning to `N[C@H](Cc1ccc(O)c(O)c1)C(=O)O`, the Potency was 28.2 µM (active).
